Bioassay records (PubChem BioAssay)
Shown are actives, neighbours in structure and some others; about 8.8% of the full set was active somewhere.
HT1080-NT tox – kills 2HG-producing HT-1080-NT fibrosarcoma cells; HT-1080-NT fibrosarcoma viability, CellTiter-Glo ATP luminescence, 48 h; 360,000 compounds, 1.6% hits; Potency, µM (top dose mostly 46.1 µM), hits mostly cytotoxic;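 note: NT is the 2HG producing partner of a matched IDH1 knockdown line; nearly all actives have a fitted effect of over 55% in size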
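Toxicity toward the 2HG-producing NT line was scored as %Activity, normalised to DMSO and no-cell wells, from CellTiter-Glo luminescence after 48 hours' treatment.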
KB-V1 MDR tox – kills drug-selected multidrug resistant KB-V1 cells. 400,000 compounds, 3.4% hits. AID 1347076. KB-V1 MDR cells viability, CellTiter-Glo, 72 h. Potency, µM (series often up to 46.1 µM), hits mostly cytotoxic; note: nearly all actives have a fitted effect of over 60% in size
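Luminescent ATP read-out (CellTiter-Glo, 10 min) measures survival of drug-selected KB-V1 MDR cells after 72 h, 37 degrees C compound exposure. Medium: phenol-red-free DMEM, 10% FBS. Values from fitted concentration-response curves.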
HT1080 IDH1KD tx – HT-1080 IDH1 knockdown cell toxicity (counter line) | Potency, µM (titrated, usually from 46.1 µM), usual class: cytotoxic | HT-1080 IDH1 knockdown viability, ATP luminescence, 48 h | 360,000 compounds, 2% hits | AID 686971
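Viability of IDH1-knockdown HT-1080 fibrosarcoma cells was assessed by CellTiter-Glo after 48 h at 37 °C with titrated compound; concentration-effect curves were classified by fit quality and response size.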
KB-3-1 cytotox – KB-3-1 parental cell cytotoxicity | 400,000 compounds, 1.4% hits | Potency, µM (highest dose often 46.1 µM), most hits filed as cytotoxic | KB-3-1 viability, CellTiter-Glo ATP luminescence, 72 h | AID 1347075; note: nearly all actives have a fitted effect of over 60% in size
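Using CellTiter-Glo luminescence, growth of non-resistant KB-3-1 adenocarcinoma cells is assessed 72 h after pin-tool compound addition at 37 °C. Normalized responses across the concentration series yield fitted curves.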
IL-1B inflam inh – blocks inflammasome-driven IL-1 beta release; THP-1 LPS/ATP IL-1B secretion, AlphaLISA, 16 h; hits give low values; activity change, % at 57.5 µM; AID 743279; 360,000 compounds, 4.7% hits; in the data active = activity change below about -50%; inconclusive = mostly about -30% to -49%
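THP-1 cells pretreated 1 hr with compounds (up to 57.5 uM final), then stimulated with LPS (250 ng/mL final) plus ATP (1.25 mM final); secreted IL-1B measured by AlphaLISA after 16 hr, decreased signal indicating inhibition.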
Large screens that a line does not name were inactive; ! = a repeat was not active. Unless noted, calls come from the whole dose curve; as a rule, active = well fitted curve in the direction sought with a large enough effect; inconclusive = small, poorly fitted or top-dose-only effect, or another doubt; inactive = no such curve, though single readings can be large; an effect the other way counts as inactive or inconclusive.

CC(C)C[C@@H](COCc1cccc(Cl)c1)N1CCN(C(=O)c2ccc(C(F)(F)F)cc2)CCC1=O	HT1080-NT tox inconclusive, KB-V1 MDR tox inconclusive, HT1080 IDH1KD tx inconclusive, KB-3-1 cytotox inconclusive, IL-1B inflam inh -50
CCOC(=O)c1nnn(-c2nonc2-n2cccc2)c1CCl	HT1080-NT tox inconclusive, KB-V1 MDR tox inconclusive, HT1080 IDH1KD tx inconclusive, KB-3-1 cytotox inconclusive, IL-1B inflam inh -117
O=C(Nc1ccc2c(c1)OCCO2)C(CCc1ccccc1)N1CCC(Cc2ccccc2)CC1 (stereo not given)	KB-V1 MDR tox 23µM
CCOC(=O)[C@H]1[C@H]2COc3ccc(Br)cc3[C@H]2N2C(=O)CN(Cc3ccc(Cl)cc3)C(=O)[C@@]12C	KB-V1 MDR tox inconclusive, KB-3-1 cytotox inconclusive, IL-1B inflam inh -52
Cc1ccc(CNC(=O)c2ccc(Cl)c(S(N)(=O)=O)c2)n1C	KB-V1 MDR tox inconclusive
Oc1ccc(N2CCN(C(=S)NCCc3ccccc3)CC2)cc1	HT1080-NT tox inconclusive, HT1080 IDH1KD tx 3.66µM, KB-3-1 cytotox inconclusive
COC(=O)CSC1=C(C#N)C(c2ccc(C)cc2)C2=C(CCCC2=O)N1 (stereo not given)	none
C=CCN(CC=C)C(=O)c1cccc(OC2CCN(S(=O)(=O)N(C)C)CC2)c1	none
Cc1ccc(C2NC(c3ccc(C)cc3)C(C)C(=O)C2C)cc1 (stereo not given)	none
Cc1ccc(OCCNC(=O)C(=O)NCc2ccco2)cc1	HT1080-NT tox inconclusive, KB-V1 MDR tox inconclusive, HT1080 IDH1KD tx 4.1µM, KB-3-1 cytotox inconclusive
COc1oc(C(=O)NC2CCCCC2)c(-c2ccc(Cl)cc2)c1S(=O)(=O)c1ccccc1	HT1080-NT tox inconclusive, KB-V1 MDR tox 4.6µM, HT1080 IDH1KD tx inconclusive, KB-3-1 cytotox inconclusive, IL-1B inflam inh -58
CN(C)C(CNC(=O)c1cccc(S(=O)(=O)N2CCN(c3ccc(F)cc3)CC2)c1)c1ccccc1 (stereo not given)	HT1080-NT tox inconclusive, HT1080 IDH1KD tx 15µM, KB-3-1 cytotox inconclusive, IL-1B inflam inh -74
Nc1ccc(-c2nc3cc(N)ccc3o2)cc1	IL-1B inflam inh -54
C=CCNC(=O)/C(C#N)=C/c1ccccc1Cl	IL-1B inflam inh -58
COc1cc(C(=O)Nc2nnc(-c3sccc3C)s2)cc(OC)c1OC	HT1080-NT tox inconclusive, KB-V1 MDR tox inconclusive, HT1080 IDH1KD tx 15µM, KB-3-1 cytotox inconclusive
CN(C)S(=O)(=O)N1CCC(Oc2cccc(C(=O)NC3CCOC3)c2)CC1 (stereo not given)	none (no result: KB-V1 MDR tox, KB-3-1 cytotox)
N#C/C(=C/c1ccc(N2CCOCC2)o1)c1ccc(Cl)cc1	HT1080-NT tox 6.3µM, KB-V1 MDR tox inconclusive, HT1080 IDH1KD tx 3.5µM, IL-1B inflam inh -78
COc1ccc(C(=O)Nc2cc(C)nn2-c2nc3ccccc3[nH]2)c(OC)c1	none
COc1ccc(NC(=O)c2sc(=O)n(Cc3ccc4ccccc4c3)c2C)cc1OC	KB-V1 MDR tox inconclusive, HT1080 IDH1KD tx inconclusive
O=C(OCCOc1ccccc1)c1cccc(S(=O)(=O)N2CCOCC2)c1	KB-V1 MDR tox 18µM
COc1ccc(S(=O)(=O)N2Cc3ccccc3CC2C(=O)Nc2nccs2)cc1 (stereo not given)	HT1080-NT tox inconclusive, KB-V1 MDR tox 21µM, HT1080 IDH1KD tx inconclusive
O=C(N=Nc1c(O)n(Cc2ccccc2)c2ccccc12)c1ccc(O)cc1	KB-V1 MDR tox 14.6µM, KB-3-1 cytotox inconclusive, IL-1B inflam inh inconclusive
NC(N)=N/N=C/c1ccc2cccc(OCc3ccccc3)c2n1	HT1080-NT tox 23µM, HT1080 IDH1KD tx inconclusive, KB-3-1 cytotox 16µM, IL-1B inflam inh -96
CC(c1ccccn1)N(Cc1ccco1)C(=S)Nc1cccc(F)c1 (stereo not given)	none
CCOC(=O)/C(=C\C=C1/Sc2ccccc2N1CC)C(C)=O	KB-V1 MDR tox 5.17µM, IL-1B inflam inh inconclusive
O=C(NCCCN1CCN(c2ccc(F)cc2)CC1)c1cnn(-c2ccc(F)cc2)c1-n1cccc1	KB-V1 MDR tox 18.4µM, KB-3-1 cytotox inconclusive (no result: HT1080-NT tox, HT1080 IDH1KD tx, IL-1B inflam inh)
CCOC(=O)C1=CCN(S(=O)(=O)c2cccc(Cl)c2)C1c1ccccc1 (stereo not given)	KB-V1 MDR tox 18µM
CC(C)(C)c1ccc(C(=O)N2CC(=O)Nc3ccc(F)cc3C2c2ccc(F)cc2)cc1 (stereo not given)	KB-V1 MDR tox inconclusive, KB-3-1 cytotox 18.4µM (no result: HT1080-NT tox, HT1080 IDH1KD tx, IL-1B inflam inh)
O=C(c1ccc(CS(=O)Cc2ccccc2Cl)o1)N1CCN(c2ccccn2)CC1 (stereo not given)	KB-V1 MDR tox 18µM
COC(=O)c1ccc(NC(=S)NC(=O)c2c(Cl)cnn2C)cc1	none
COc1cccc(NC(=O)C2(C)CCN2Cc2cccc(OC)c2F)c1 (stereo not given)	HT1080 IDH1KD tx inconclusive
CCCCC(=O)NC(c1ccc(OC)c(OC)c1)c1c(O)ccc2ccccc12 (stereo not given)	KB-V1 MDR tox 14.6µM
COc1ccc(C(=O)Nc2ccc(NC(=O)c3cc(OC)c(OC)c(OC)c3)cn2)cc1	HT1080 IDH1KD tx inconclusive
Cc1cc(C=C2C(=O)c3ccccc3C2=O)c(C)n1-c1ccc(C(=O)O)cc1	IL-1B inflam inh -56.0
O=C(O)CCc1nc2cc(C(F)(F)F)ccc2n(Cc2ccccc2)c1=O	none
CC(SC1=NS(=O)(=O)c2ccccc21)C(=O)O (stereo not given)	none (no result: HT1080-NT tox, HT1080 IDH1KD tx, IL-1B inflam inh)
CCc1nc(N2CCN(C(=O)CCCl)CC2)c2c3c(sc2n1)CCCC3	none
CCCCNC(=O)[C@@H]1CC=C[C@@H]2CCN(CCCC)C(=O)[C@@H]21	none (no result: HT1080-NT tox, HT1080 IDH1KD tx, IL-1B inflam inh)
CN(C)c1ccc(N=Nc2ccccc2C(=O)OCC(=O)NCC2CCCCC2)cc1	KB-V1 MDR tox 7.3µM, IL-1B inflam inh inconclusive
COc1ccc(OCC(=O)OCC(=O)c2ccc(OC)c(F)c2)cc1	none
CCn1c(SC)nnc1-c1sc2cc(Cl)ccc2c1Cl	KB-V1 MDR tox inconclusive, IL-1B inflam inh inconclusive
CN(C)c1ccc(N=Nc2ccccc2C(=O)OCC(=O)NC2CCCC2)cc1	KB-V1 MDR tox inconclusive, IL-1B inflam inh inconclusive
O=C(CN(Cc1ccc(Cl)cc1)C(=O)CNS(=O)(=O)c1ccccc1)NCC1CCCO1 (stereo not given)	none
CC(=O)c1cc(-c2ccc(F)cc2)n(CC(=O)NC2CCC(C)CC2)c1C (stereo not given)	KB-V1 MDR tox inconclusive (no result: HT1080-NT tox, HT1080 IDH1KD tx, IL-1B inflam inh)
CCOc1cc(CN2CCN(CCc3ccccc3)C(CCO)C2)ccc1OC (stereo not given)	KB-V1 MDR tox inconclusive, IL-1B inflam inh -69
Cc1c(C(=O)OCC(=O)NCc2ccco2)cccc1[N+](=O)[O-]	none (no result: KB-V1 MDR tox, KB-3-1 cytotox)
Nc1c2ccccc2nc2ccccc12	HT1080-NT tox 23µM, KB-V1 MDR tox 2.1µM!, HT1080 IDH1KD tx 13µM, KB-3-1 cytotox 5.2µM, IL-1B inflam inh -97!
Cc1cc(C)n(C(C)CC(=O)Nc2cccc(C(F)(F)F)c2)n1 (stereo not given)	none (no result: HT1080-NT tox, HT1080 IDH1KD tx, IL-1B inflam inh)
COc1ccc(-n2c(=O)c3sc4ccccc4c3n(Cc3ccccc3C)c2=O)cc1OC	none (no result: HT1080-NT tox, HT1080 IDH1KD tx, IL-1B inflam inh)
